# Shiga toxin inh – blocks Shiga toxin action in Vero cells; hit rate 9.2% among 290,000; AID 2315; inhibition, % at 38.7 µM; Vero cells, Shiga toxin protein synthesis inhibition reporter; in the data active = inhibition mostly above about 28%, no sharp cut-off; inactive = mostly below about 43%; note: 0% is about no effect
# Cycloheximide cs – counter-screen for Shiga toxin inhibitors: cycloheximide protein synthesis inhibition. cell reporter, cycloheximide protein synthesis inhibition counterscreen. max response, %. hit rate 12% among 300,000. AID 2314; in the data active = max response mostly above about 13%, no sharp cut-off; inactive = mostly below about 14%; note: read at 38.3 µM for the half of the compounds with a filed dose; 0% is about no effect
# RE007 growth inh – less growth of the S. pombe RE007 Vpr strain; hit rate 0.21% among 360,000; S. pombe RE007 Vpr strain, BacTiter-Glo ATP luminescence, 24 h; Potency, µM (titrated, usually from 92.2 µM), inactives show at the top dose activity change, negative = less growth, usual class: inhibitors; active = well fitted falling curve with a large enough effect; inconclusive = small, poorly fitted or top-dose-only effect; inactive = no such curve, though single readings can be large or run the other way; note: potency is the fitted concentration of half-maximal effect; % is set by controls: 0 for no effect and ±100 for the full control effect; nearly all actives have a fitted effect of over 50% in size
#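 Fission yeast strain RE007, carrying one chromosomally integrated HIV-1 vpr copy, was seeded at OD 0.01 in PMG+AL medium with 23 nL pinned compound. After 24 h at 30 °C and 99% humidity, viability was read by BacTiter-Glo luminescence.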
# TbPYK inhibitor – blocks Trypanosoma brucei pyruvate kinase; hit rate 0.12% among 410,000; Q57TT1; Potency, µM (top dose mostly 76.8 µM), for the others: top-dose activity, negative = inhibition, actives largely listed as inhibitors; TbPYK enzyme, Kinase-Glo Plus ATP luminescence, 45 min; note: potency is the fitted concentration of half-maximal effect; % is set by controls: 0 for no effect and ±100 for the full control effect; nearly all actives have a fitted effect of over 50% in size
#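 T. brucei PYK with substrate was exposed to pin-transferred compounds across a concentration series, then started with 130 uM ADP (final). After 45 min at room temperature, Kinase-Glo Plus luminescence was read, normalized and curve-fitted.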
# LmPK inh – LmPK (Leishmania mexicana) enzyme inhibition; Q27686; purified LmPK, Kinase-Glo ATP luminescence, 1 h; Potency, µM (highest dose often 57.5 µM), without a hit: at the top dose activity change, negative = inhibition, most hits filed as inhibitors; hit rate 0.37% among 290,000; AID 1721; note: potency is the fitted concentration of half-maximal effect; % is set by controls: 0 for no effect and ±100 for the full control effect
#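 0.1 nM LmPK, 0.5 mM PEP, 0.1 mM ADP; 50 mM imidazole pH 7.2, 7 mM MgCl2, 50 mM KCl; 1 h RT. Kinase-Glo luminescence readout, normalized to no-enzyme (full inhibition) and uninhibited wells.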
# Giardia FBPA inh – Giardia lamblia aldolase inhibition; A8B2U2; Potency, µM (doses to about 59.6 µM), for the others: top-dose activity, negative = inhibition, most hits filed as inhibitors; purified Giardia FBPA; AID 2451; hit rate 0.71% among 290,000; note: potency is the fitted concentration of half-maximal effect; % is set by controls: 0 for no effect and ±100 for the full control effect; nearly all actives have a fitted effect of over 55% in size
# Target sequence (A8B2U2 whole entry, looked up): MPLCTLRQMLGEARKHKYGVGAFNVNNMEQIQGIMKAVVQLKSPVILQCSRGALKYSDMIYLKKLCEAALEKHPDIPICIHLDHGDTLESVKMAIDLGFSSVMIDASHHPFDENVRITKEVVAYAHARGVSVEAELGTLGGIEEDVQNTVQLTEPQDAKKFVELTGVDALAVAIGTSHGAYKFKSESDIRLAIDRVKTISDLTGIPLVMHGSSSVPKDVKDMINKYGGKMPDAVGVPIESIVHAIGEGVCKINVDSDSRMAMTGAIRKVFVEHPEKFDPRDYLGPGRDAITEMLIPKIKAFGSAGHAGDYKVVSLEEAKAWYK
#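 40 nM FBPA preincubated 10 min at RT with compound (up to 57.5 uM final), then substrate plus GAPDH/TPI/NAD/arsenate coupling and diaphorase/resazurin added. Fluorescence read after 20 min at RT, 525/598 nm.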
# The depositor's hits bear a star; ? = inconclusive; · = no result given; + = active, no number; [ ] = dose if it differs, or a comment. The full list was thinned out, with hits kept by preference. Unless noted, calls come from the whole dose curve; as a rule, active = well fitted curve in the direction sought with a large enough effect; inconclusive = small, poorly fitted or top-dose-only effect, or another doubt; inactive = no such curve, though single readings can be large; an effect the other way counts as inactive or inconclusive.
SMILES,Shiga toxin inh,Cycloheximide cs,RE007 growth inh,TbPYK inhibitor,LmPK inh,Giardia FBPA inh
NC(=S)Nc1cccc(-c2n[nH]c(=S)o2)c1,-2.3,-2.7,31.9%,-7.4%,-10.0%,?
CC(=O)c1cccc(NC(=S)NNC(=O)c2ccco2)c1,32.6,20.9*,-12.1%,-4.3%,1.5%,6.5%
O=C(Nc1ccc(C(=O)N2CCOCC2)cc1)c1ccccc1Cl,·,·,-26.1%,1.9%,·,·
C/C(=N\NC(=O)c1nn(C)c(C)c1Br)c1ccc(NC(=O)c2ccc(C)s2)cc1,64.5*,45.1*,-1.4%,0.5%,2.1%,-6.1%
O=C(O)c1cc(-c2ccc3c(c2)OCO3)nc2ccc(Cl)cc12,29.7,8.3,12.3%,-3.9%,-8.4%,·
COC(=O)CN1C(=O)N/C(=C/c2ccc(C)o2)C1=O,3.8,-1.9,-6.5%,-9.0%,13.8%,?
O=C(NC(=S)N1CCOCC1)c1cc2ccccc2o1,70.3*,11.5*,-5.8%,-21.2%,?,?
CC(=O)Nc1cccc(-c2cnc(N)c(C(=O)c3cccnc3)n2)c1,·,·,5.7%,1.4%,·,·
Cc1nc2ccccc2c(=O)n1/N=C/c1ccccc1Cl,72.0*,32.7*,-2.5%,2.9%,-3.6%,5.7%
COc1ccc(C(=O)NCCC2=CCCCC2)cc1[N+](=O)[O-],41.2*,23.8*,4.7%,-1.6%,-0.5%,-1.6%
COc1ccc(NC2=NC(C)(C)CS2)cc1,70.1*,28.0*,-10.3%,-27.9%,-3.1%,-10.2%
O=C(Nc1cnn(Cc2c(Cl)cccc2Cl)c1)c1ccc([N+](=O)[O-])cc1,86.9*,53.4*,7.0%,-5.8%,5.9%,0.4%
COC(=O)C(CCSC)NC(=O)c1cc2c(n(-c3ccc(C)cc3)c1=O)CCCC2=O (configuration not stated),24.5,19.4*,-4.2%,-1.7%,27.2%,-9.0%
Cc1ccc(/C=N/n2c(C)nc3ccccc3c2=O)s1,92.5*,39.6*,·,·,9.2%,1.4%
O=C(O)c1ccc(Nc2nc(-c3ccccc3)nc3ccccc23)cc1,26.6,20.4*,?,?,6.4%,-16.8%
O=C(CCOc1ccccc1)Nc1ccnn1C1CCN(CCc2ccccc2)CC1,-7.9,-6.7,-0.6%,5.0%,-8.6%,-3.2%
CCCCCCCc1cc2c(cn1)C(=O)C(C)(OC(C)=O)C(O)=C2Cl (configuration not stated),·,·,·,·,·,-5.9%
O=C(CSc1nc2sc3c(c2c(=O)n1-c1ccccc1)CCCC3)NCc1ccco1,-11.7,-3.0,5.6%,-4.8%,0.3%,4.1%
O=C1/C(=C/c2cccc([N+](=O)[O-])c2)CCc2ccccc21,57.4*,58.6*,?,0.8%,-7.9%,10.6%
CCCn1nc(C(=O)NNC(=O)CCCOc2ccc(OC)cc2)c2ccccc2c1=O,·,·,2.1%,-5.7%,·,·
CCCCNC(=O)C(NC(=O)c1cccc2ccccc12)C(=O)c1ccccc1 (configuration not stated),·,·,-12.5%,-12.3%,·,·
CC(C)(C)c1ccc(/C=C/C(=O)NC2=NCCS2)cc1,+,53.9*,-16.3%,-12.9%,3.6%,-3.1%
O=C(CCC(=O)c1ccc(F)cc1)Nc1ccccc1Cl,35.9*,16.6,-9.9%,1.8%,1.8%,3.4%
Cc1cccc(C(C)C)c1NC(=O)Cn1c(=O)oc2cc(S(=O)(=O)N3CCCC3)ccc21,·,·,·,2.6%,·,·
O=C(Nc1ccc(S(=O)(=O)N2CCCCCC2)cc1)c1ccco1,40.4*,22.7*,3.5%,-1.3%,-1.5%,5.7%
SMILES,Shiga toxin inh,Cycloheximide cs,RE007 growth inh,TbPYK inhibitor,LmPK inh,Giardia FBPA inh
O=S(=O)(NCc1cn2ccsc2n1)c1cccs1,20.6,23.4*,10.4%,1.6%,-1.0%,-1.8%
Cn1cccc1C(NC(=O)c1ccccc1)C(Cl)(Cl)Cl (configuration not stated),-3.3,-0.5,-2.0%,0.0%,0.7%,3.5%
COc1cc2oc(-c3ccc(O)cc3)cc(=O)c2c(OC)c1O,28.5,7.0,·,-24.7%,-6.6%,1.1%
CCOc1ccc(C(=O)OCc2cc(=O)n3nc(C4CCCCC4)sc3n2)cc1,·,·,·,-2.3%,·,·
COc1cc(SC)ccc1C(=O)Nc1ncc(Cl)cc1Cl,79.3*,34.6*,10.6%,-5.3%,4.4%,4.2%
CC(C)(C)c1ccc(C(=O)NCc2nnc(SCC(=O)N3CCCC3)o2)cc1,·,·,5.6%,-4.0%,·,·
Cn1c(SCc2ccccc2F)nnc1-c1cnccn1,110.6*,74.8*,9.7%,2.0%,-4.8%,-2.6%
CCN1C(=O)/C(=C/C=C2/CCCN2C)OC1=S,45.7*,28.1*,-7.6%,0.2%,-5.6%,-21.9%
COc1ccc(NC(=O)CCC2CCCCC2)cc1S(=O)(=O)N1CCCCC1,1.0,7.5,3.1%,-9.9%,3.5%,-1.6%
O=[N+]([O-])c1cccc2ccc(/C=C/c3ccc(Cl)cc3)nc12,136.9*,45.3*,-13.4%,-8.9%,-1.4%,-2.1%
O=C(c1ccc2nc(-c3ccccc3)c(-c3ccccc3)nc2c1)N1CCCCC1,5.0,-1.8,-1.9%,0.6%,2.6%,6.4%
O=C(NC(=S)Nc1ccc2[nH]c(=O)[nH]c2c1)c1ccccc1[N+](=O)[O-],48.0*,46.1*,1.1%,4.2%,-9.9%,·
COc1cc(/C=N\NC(=O)c2cccnc2)ccc1OC(=O)c1ccccc1Cl,-8.0,-0.5,-11.0%,-6.9%,-0.5%,-2.7%
CC(=O)c1ccc(Oc2ccc(C(C)=O)cc2)cc1,83.0,17.3*,-1.0%,-5.7%,6.1%,0.3%
c1ccc(OCCOc2ncnc3sccc23)cc1,68.9*,37.7*,-3.0%,-3.8%,-11.1%,3.4%
NS(=O)(=O)OCc1ccc(C(F)(F)F)cc1,1.7,-2.9,-5.7%,7.5%,0.5%,2.9%
CCOc1ccc(-c2nnc(-c3ccncc3)o2)cc1,125.7,49.7*,?,-10.6%,-9.7%,-4.1%
O=C1/C(=C/c2ccncc2)Cc2ccccc21,·,·,-28.2%,-15.5%,·,·
O=C(c1ccc2c3n(nc2c1)-c1ccc(Cl)cc1CO3)N1CCOCC1,56.5*,20.8*,-3.4%,-21.2%,15.8µM*,0.2%
CCN(C(=O)CCc1nc(-c2ccc(C)cc2)no1)c1cccc(C(F)(F)F)c1,·,·,·,-6.1%,·,·
Cc1ccc2nc(SCc3cccc([N+](=O)[O-])c3)nc(C)c2c1,-21.7,-4.3,-7.5%,-3.5%,1.6%,-7.1%
O=c1c2ccccc2sn1-c1cc(S(=O)(=O)N2CCOCC2)ccc1N1CCOCC1,-17.0,-3.4,0.9%,4.47µM*,-4.7%,?
CC1CCCCC12NC(=O)N(CC(=O)NNC(=O)c1ccc(Br)cc1)C2=O (configuration not stated),·,·,3.4%,-2.5%,·,·
COc1ccc(N(CC(=O)NC2CC3CCC2C3)S(=O)(=O)c2ccc(C)cc2)cc1Cl (configuration not stated),·,·,-14.7%,-5.0%,·,·
CCC(C)n1c(-c2cccc(S(=O)(=O)N3CCOCC3)c2)n[nH]c1=S (configuration not stated),·,·,-3.2%,7.08µM*,·,·
